# Screening data deposited in PubChem BioAssay by National Center for Advancing Translational Sciences (NCATS).
# IL1B secr inh: inflammasome signaling inhibition, IL-1 beta readout. THP-1 LPS/ATP IL-1B secretion, AlphaLISA, 16 h; hits give low values. activity change, % at 57.5 µM. hit rate 4.7% among 360,000; in the data active = activity change below about -50%; inconclusive = mostly about -30% to -49%
#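 THP-1 cells pretreated 1 hr with compounds (up to 57.5 uM final), then stimulated with LPS (250 ng/mL final) plus ATP (1.25 mM final); secreted IL-1B measured by AlphaLISA after 16 hr, decreased signal indicating inhibition.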
# DT40 TDP1 CPT: DT40-hTDP1 cell growth loss with CPT; chicken DT40 Tdp1-/-;hTDP1 cells + 20 nM CPT, ATP luminescence, 48 h; Potency, µM (titrated, usually from 46.2 µM), for the others: at the highest dose activity change, negative = growth inhibition, usual class: inhibitors; hit rate 12% among 420,000; also: potency is read from the fitted curve at half-maximal effect; nearly all actives have a fitted effect of over 55% in size
#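 Chicken DT40 Tdp1-/- cells complemented with human TDP1, 400 cells/well, exposed to compounds plus 20 nM camptothecin for at least 48 h at 37 C; viability read as ATP content by CellTiter-Glo luminescence.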
# HT1080NT lethal: kills 2HG-producing HT-1080-NT fibrosarcoma cells | HT-1080-NT fibrosarcoma viability, CellTiter-Glo ATP luminescence, 48 h | AID 686970 | hit rate 1.6% among 360,000 | Potency, µM (doses to about 46.1 µM), for the others: top-dose activity, negative = less viability, usual class: cytotoxic;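 also: NT is the 2HG producing partner of a matched IDH1 knockdown line; potency is read from the fitted curve at half-maximal effect; 0% = DMSO-treated cells and -100% = media-only wells without cells; nearly all actives have a fitted effect of over 55% in size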
#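 750 cells/well, RPMI + 5% FBS; 2 h settle, compound pin-transfer, 48 h at 37 degrees C. CellTiter-Glo 10 min RT, luminescence. Normalized to DMSO and media-only wells.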
# HT1080 IDH1KD tx: kills HT-1080 cells with IDH1 knockdown | HT-1080 IDH1 knockdown viability, ATP luminescence, 48 h | Potency, µM (highest dose often 46.1 µM), without a hit: at the top dose activity, negative = toxicity, most hits filed as cytotoxic | hit rate 2% among 360,000 | AID 686971;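 also: potency is read from the fitted curve at half-maximal effect; 0% = DMSO wells and -100% = cell-free medium wells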
#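 Assay cells: HT-1080 with IDH1 knockdown, 750 per well, RPMI/5% FBS. Exposure: 48 h at 37 °C following 2 h pre-incubation. Read: CellTiter-Glo luminescence; fitted concentration-response, curve class assigned.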
# 12-LOX inh: inhibitors of human 12S-lipoxygenase ALOX12; P18054; purified 12hLO, xylenol orange hydroperoxide absorbance; Potency, µM (doses to about 108 µM), inactives show at the top dose activity change, negative = inhibition, usual class: inhibitors; hit rate 1.1% among 580,000; also: potency is read from the fitted curve at half-maximal effect
# Target sequence (P18054 whole entry, looked up): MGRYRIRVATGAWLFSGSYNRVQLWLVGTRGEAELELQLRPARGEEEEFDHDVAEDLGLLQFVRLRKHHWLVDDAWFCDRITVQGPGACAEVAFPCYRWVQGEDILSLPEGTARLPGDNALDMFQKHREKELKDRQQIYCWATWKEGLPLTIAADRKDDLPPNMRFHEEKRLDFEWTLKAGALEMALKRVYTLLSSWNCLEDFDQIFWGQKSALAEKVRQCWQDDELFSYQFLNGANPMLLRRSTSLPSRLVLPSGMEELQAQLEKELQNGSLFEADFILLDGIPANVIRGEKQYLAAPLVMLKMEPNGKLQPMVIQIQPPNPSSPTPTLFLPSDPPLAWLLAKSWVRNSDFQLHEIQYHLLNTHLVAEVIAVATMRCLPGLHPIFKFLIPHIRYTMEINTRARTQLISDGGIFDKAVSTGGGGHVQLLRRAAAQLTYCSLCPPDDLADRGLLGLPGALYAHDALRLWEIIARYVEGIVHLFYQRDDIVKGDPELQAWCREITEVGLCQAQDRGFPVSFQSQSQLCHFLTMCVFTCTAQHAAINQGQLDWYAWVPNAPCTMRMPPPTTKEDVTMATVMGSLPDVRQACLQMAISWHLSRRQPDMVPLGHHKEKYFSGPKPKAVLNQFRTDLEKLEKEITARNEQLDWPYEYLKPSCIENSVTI
#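 Hydroperoxide product was detected by ferrous iron/xylenol orange as the 573 to 405 nm absorbance ratio. Arachidonic acid at 40 uM (final) was turned over for 30 min at room temperature by 150 nM human 12hLO, pH 7.0 Hepes buffer, after 15 min compound preincubation.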
# TDP1 cell noCPT: qHTS for Inhibitors of human tyrosyl-DNA phosphodiesterase 1 (TDP1): qHTS in cells in absence of CPT | DT40 Tdp1-/- hTDP1 cells, no CPT, ATP luminescence, 48 h | Potency, µM (top dose mostly 46.2 µM), inactives show at the top dose activity change, negative = growth inhibition, most hits filed as inhibitors | hit rate 15% among 420,000 | AID 686978, 2013; also: potency is read from the fitted curve at half-maximal effect; nearly all actives have a fitted effect of over 55% in size
#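 Readout: luminescence from CellTiter-Glo after 30 min in the dark at RT. Cells: DT40 Tdp1-/- with stable hTDP1, 400/well. Exposure: compounds alone, ≥48 hr, 37 °C.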
# * hit, by the source's call; i = inactive; ? = inconclusive; . = no result given; [ ] = another dose, or the depositor's remark. The sample as a whole holds a higher share of hits than the screen did. Unless noted, calls follow the shape of the dose curve; as a rule, active = well fitted curve in the direction sought with a large enough effect; inconclusive = small, poorly fitted or top-dose-only effect, or another doubt; inactive = no such curve, though single readings can be large; an effect the other way counts as inactive or inconclusive. Unless noted, % is scaled to controls: 0 for no effect and ±100 for the full control effect.
SMILES,IL1B secr inh,DT40 TDP1 CPT,HT1080NT lethal,HT1080 IDH1KD tx,12-LOX inh,TDP1 cell noCPT
O=C(O)c1ccc(N2CCN(C(c3ccccc3)c3ccccc3)CC2)c([N+](=O)[O-])c1,17.0,-28.0%,-6.3%,-2.1%,?,?
CC(C)c1cc(=O)oc2c3c4c(cc12)CCCN4CCC3,-27.9,16.4µM*,-5.1%,4.4%,13.9%,?
COC(=O)[C@@]1(Sc2ccc(C)cc2)CC(=O)N[C@@H]1c1ccc(C(F)(F)F)cc1,?,14.6µM*,-16.6%,-17.8%,-78.1%,20.6µM*
COc1ccc2cc(/C=C3\SC(=O)NC3=O)ccc2c1,.,.,.,.,18.9%,.
CN(CCOc1ccccc1)C(=O)c1ccc(OC2CCN(C(=O)C3CC3)CC2)cc1,4.0,?,?,-29.0%,-10.7%,18.4µM*
Cc1ccc(NC(=O)Nc2ccc3c(c2)N(C)C(=O)c2ccccc2S3)c(C)c1,.,?,.,.,-20.0%,?
Cc1cc(C)c(OCCN(C)C)c(Cl)c1,-5.6,-1.8%,23.2%,24.0%,?,6.3%
CC(C)n1nc(OC(C)(C)C(=O)NCCOc2ccccc2)c2cc(CN3CCOCC3)ccc21,.,.,.,.,10.2%,.
Cc1ccc2nc(N/N=C/c3ccccc3C#N)nc(-c3ccccc3)c2c1,-73.2*,?,1.2%,-6.0%,0.0%,23.1µM*
COc1ccc(-c2nc(C#N)c(NCC(c3cccs3)N(C)C)o2)cc1 (stereo not given),.,.,.,.,-12.6%,.
Cc1[nH]n(C(N)=S)c(=O)c1N=Nc1cccc([N+](=O)[O-])c1C,-4.0,-5.4%,1.0%,2.0%,.,?
COc1ccc2c(c1OC)C(=O)N1c3ccccc3C(=O)N(c3ccccc3)C21 (stereo not given),-11.6,11.6µM*,-9.4%,1.1%,192.2%,9.2µM*
C=CCCN(Cc1ccccc1)S(=O)(=O)c1cc(Br)ccc1Br,16.4,?,-19.2%,-23.3%,0.7%,14.6µM*
COc1ccc(NC(=O)Nc2ccccc2C(N)=O)cc1OC,0.0,-0.5%,4.0%,-14.5%,6.9%,-4.6%
Brc1ccccc1OCCCOc1cccc2cccnc12,-10.1,?,-17.9%,?,-21.1%,?
Cc1nn(-c2ccccc2)c(N)c1C1(O)C(=O)Nc2ccccc21 (stereo not given),30.9,-3.6%,11.3%,13.8%,-0.1%,2.4%
O=C(c1cccc(F)c1)N1CCC2(CC1)CN(c1ccccn1)C2,.,14.6µM*,.,.,-10.1%[57.4 µM],?
CC(C)c1ccc(NC(=O)c2cc(S(=O)(=O)NC3CCCCC3)ccc2F)cc1,.,16.4µM*,.,.,2.4%,18.4µM*
Cc1ccc2[nH]cc(CCN3CC(C(=O)NCCCOC(C)C)CC3=O)c2c1 (stereo not given),.,.,.,.,8.4%,.
Cc1nc2ccc(S(=O)(=O)N(CC(=O)Nc3ccc(Cl)cc3)Cc3ccccc3)cc2s1,.,?,.,.,2.6%,14.6µM*
O=C(NC1CCCCCC1)C1CCN(C(=O)N2CCOc3ccc(Cl)cc32)CC1,.,25.9µM*,.,.,-14.9%,?
CCOC(=O)N1CCN(Cc2nc3cc(NC(=O)c4cccc(C)c4)ccc3n2C(C)C)CC1,.,0.92µM*,.,.,81.8%,0.731µM*
COc1ccccc1-c1csc(C(O)(c2ccccc2)C(F)(F)F)n1 (stereo not given),8.0,?,?,?,?,18.4µM*
CCOC(=O)C1=C(CN2CCCCC2)NC(=O)NC1c1ccc(OC)cc1 (stereo not given),.,-3.5%,.,.,44.7µM*,-2.7%
CCOc1nc(Nc2ccc(OC)c(Cl)c2)nc(OCC)n1,-2.8,18.4µM*,3.6%,-3.6%,0.0%[57.4 µM],?
SMILES,IL1B secr inh,DT40 TDP1 CPT,HT1080NT lethal,HT1080 IDH1KD tx,12-LOX inh,TDP1 cell noCPT
COc1ccc2[nH]c(=O)c(CN(Cc3ccco3)Cc3nnnn3Cc3ccccc3)cc2c1,-8.2,20.6µM*,-2.1%,-4.0%,-23.6%,16.4µM*
COc1ccc(S(=O)(=O)NC[C@@H]2C=C(C)[C@H](CC(=O)NCc3ccc(C#N)cc3)C[C@H]2C(C)C)cc1,.,.,.,.,35.5µM*,.
CC(=O)Nc1ccc(NC(=O)C2(C)CC2(Cl)Cl)cc1 (stereo not given),-3.3,?,9.0%,6.9%,-0.5%,18.4µM*
COc1cc(Cl)ccc1C(=O)N[C@@H]1CN(c2ncccn2)C[C@H]1CN(C)C,.,.,.,.,38.4%,.
CN(C)CCNC(=O)c1cc2sc3ccccc3c2s1,-70.9*,?,20.6µM*,23.1µM*,-16.6%,23.1µM*
COC(=O)c1[nH]c2ccc(Cl)cc2c1NC(=O)CN1CCc2cc(OC)c(OC)cc2C1,-10.9,?,-25.4%,-23.0%,12.6%,20.6µM*
CCOc1ccc(CC(=O)N2CCC3(CC2)CN(C(C)=O)CC3COC)cc1 (stereo not given),.,.,.,.,19.1%,.
CC(C)(C)NC(=O)CN1C(=O)NC(c2ccccc2)(c2ccccc2)C1=O,1.6,0.1%,-6.0%,-6.2%,0.0%,0.6%
O=C(NN1C(=O)c2ccccc2NC1c1ccoc1)c1ccccc1 (stereo not given),-3.6,-3.5%,5.9%,8.5%,7.5%,3.2%
CCCn1c2c(c(=O)n(C)c1=O)C(c1ccccc1C)C1=C(COC1=O)N2 (stereo not given),.,.,.,.,-15.5%,.
O=S(=O)(Nc1ccc(-c2ccc(NS(=O)(=O)c3ccccc3)cc2)cc1)c1ccccc1,-4.3,?,?,?,?,23.1µM*
O=c1cc(CSc2n[nH]c(-c3ccccc3)n2)[nH]c2ccccc12,.,25.9µM*,.,.,-25.9%,25.9µM*
O=[N+]([O-])c1cccc(COc2ccccc2CN2CCCCC2)c1,-19.8,?,-0.3%,-4.4%,2.3%,?
CCC(CC)NC(=O)c1cccc(F)c1,.,.,.,.,34.7%,.
O=S(=O)(NCc1ccncc1)c1ccccc1,37.0,23.1µM*,2.4%,-13.3%,37.4%,8.2µM*
COc1ccc(-n2nc(C(=O)N3CCCC(C)C3)c3c4ccccc4n(C)c3c2=O)cc1 (stereo not given),.,25.9µM*,.,.,?,?
